In ChEMBL document CHEMBL1201862, “PubChem BioAssay data set” (2004):
Out of some 130,000 compounds screened, about 1,200 (0.92%) were called active. Not shown: some 3% with an inconclusive outcome. The calls are words filed in the database; no cut-off is given here. The entries come from a sample that favours actives as a whole.

Target: Cellular tumor antigen p53 (Homo sapiens) (UniProt P04637)
Experiment: qHTS Screen for Compounds that Selectively Target Cancer Cells with p53 Mutations: Cytotoxicity of p53ts Cells at the Permissive Temperature. [Related pubchem assays: 902 ]
Assay type: functional

Cellular tumor antigen p53 (Homo sapiens), sequence (P04637 whole entry, looked up): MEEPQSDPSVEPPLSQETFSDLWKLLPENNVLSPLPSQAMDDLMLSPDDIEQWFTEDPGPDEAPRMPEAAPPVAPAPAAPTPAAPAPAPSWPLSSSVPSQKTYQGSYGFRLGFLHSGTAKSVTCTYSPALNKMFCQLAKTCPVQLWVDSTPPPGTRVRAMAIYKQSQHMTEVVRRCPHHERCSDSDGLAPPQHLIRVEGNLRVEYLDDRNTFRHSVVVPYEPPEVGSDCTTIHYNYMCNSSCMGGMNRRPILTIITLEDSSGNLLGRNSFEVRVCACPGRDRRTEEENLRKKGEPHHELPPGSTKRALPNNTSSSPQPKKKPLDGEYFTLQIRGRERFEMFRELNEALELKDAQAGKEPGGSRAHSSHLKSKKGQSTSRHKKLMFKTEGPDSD

Structure (SMILES) | Potency
O=C(/C=C/c1ccc(Cl)cc1)c1cccs1 | 15.8 µM (active)
COc1ccccc1/C=C/C(=O)c1cccs1 | 10 µM (active)
